Measurements: PubChem BioAssay (EPA / NIEHS)
Values joined by “and” are separate entries in the source; they are usually repeats but may differ in a detail not shown here. Equal entries are not always repeated. More than one record can exist for a structure, and the calls need not agree. Active and inactive are the calls of the source. Rule for the calls: active = hit-call score of the fitted dose curve at least 0.9, where 1 is the maximum; inactive = score below 0.9.

Legend:
[1] = APR_HepG2_P-H2AX_72hr: Apredica 72-hour HepG2 Assay for H2AX Phosphorylation (AID 2282916); settings: imaging, actives raise or lower the signal;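 note: phospho-histone H2A.x immunostain intensity per cell marking DNA damage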
Summary of the method: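 HepG2; cpd 0.39–200 uM ×10 conc, duplicates; 0.5% DMSO; 72 hr. Fix 3.7% formaldehyde 30 min RT, 0.5% Triton X-100 10 min. Anti-phospho-H2A.x 1:200 + Hoechst 2 ug/mL, 60 min RT; ArrayScan imaging.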

[2] = APR_HepG2_MitoticArrest_72hr: Apredica 72-hour HepG2 Assay for Mitotic Arrest (AID 2282918); settings: high-content imaging, actives raise or lower the signal
Summary of the method: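 Read-out is phospho-histone H3 immunofluorescence with Hoechst nuclear segmentation, imaged at 20x. Human HepG2 liver cells received ten concentrations (0.39–200 uM, final DMSO 0.5% v/v) for 72 hr before fixation. Gain or loss of signal was fitted relative to DMSO.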

[3] = APR_HepG2_MicrotubuleCSK_72hr: Apredica 72-hour HepG2 Assay for Microtubule CSK Stabilty (AID 2282919); settings: HepG2 microtubule cytoskeleton, high-content imaging, actives raise or lower the signal
Summary of the method: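 Read-out is tubulin fluorescence intensity from high-content imaging of HepG2 cells, with nuclei identified by Hoechst 33342. Treatment lasts 72 h at 0.39–200 uM, and curves are fitted bidirectionally against the DMSO negative control.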

[4] = APR_HepG2_P-H2AX_24hr: Apredica 24-hour HepG2 Assay for H2AX Phosphorylation (AID 2282920); settings: high-content imaging, actives raise or lower the signal
Summary of the method: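 HepG2, 24 hr, cpd 0.39–200 uM (10 conc, duplicate), DMSO 0.5% v/v final. Fix 3.7% formaldehyde, Triton X-100 permeabilize, anti-phospho-H2A.x 1:200 + Hoechst 2 ug/mL. Imaged, bidirectional fit vs DMSO.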

[5] = APR_HepG2_StressKinase_72hr: Apredica 72-hour HepG2 Assay for Stress Kinase (AID 2282921); settings: HepG2 stress kinase (phospho-c-Jun) imaging, actives raise or lower the signal
Summary of the method: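 Dose 0.39–200 uM (10 pts, duplicate), 0.5% DMSO; 72 h; fix 3.7% formaldehyde 30 min RT; Triton permeabilize; anti-phospho-c-Jun/Cy3 + Hoechst 60 min RT; image 20x; fit gain/loss vs DMSO.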

[6] = APR_HepG2_StressKinase_24hr: Apredica 24-hour HepG2 Assay for Stress Kinase (AID 2282922); settings: HepG2 stress kinase (phospho-c-Jun) imaging, actives raise or lower the signal
Summary of the method: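 HepG2, 24 hr dosing, 0.39–200 uM in duplicate, 0.5% DMSO; formaldehyde fix (3.7%), 0.5% Triton X-100; anti-phospho-c-Jun + Cy3 secondary, Hoechst counterstain; ArrayScan imaging; bidirectional curve fit vs DMSO baseline.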

[7] = APR_HepG2_p53Act_72hr: Apredica 72-hour HepG2 Assay for p53 Activation (AID 2282923); settings: high-content imaging, actives raise or lower the signal;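 note: average cellular p53 protein immunofluorescence intensity in HepG2 cells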
Summary of the method: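 10-pt conc. 0.39–200 uM, duplicate, 0.5% DMSO; 72 hr exposure; 3.7% formaldehyde fix, 0.5% Triton perm; sheep anti-p53/Cy5 + Hoechst; ArrayScan 20x, 6 images/well; gain/loss fit vs DMSO.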

[8] = APR_HepG2_MitoMass_72hr: Apredica 72-hour HepG2 Assay for Mitochondrial Mass (AID 2282924); settings: high-content imaging, actives raise or lower the signal;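 note: MitoTracker Red CMXRos stain intensity per cell imaged as mitochondrial mass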
Summary of the method: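 HepG2, 72 hr cmpd, 10 conc 0.39–200 uM in dup, DMSO 0.5% v/v. MitoTracker Red CMXRos 250 nM 30 min pre-fix; formaldehyde 3.7% fix 30 min RT. HCS imaging, gain/loss fit vs DMSO.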

[9] = APR_HepG2_NuclearSize_72hr: Apredica 72-hour HepG2 Assay for Nuclear Size (AID 2282925); settings: high-content imaging, actives raise or lower the signal
Summary of the method: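 HepG2; cpd 0.39–200 uM, 10 conc, duplicate; 72 h; DMSO 0.5% v/v; fix 3.7% formaldehyde 30 min RT; Triton permeabilization; Hoechst 2 ug/mL; HCS imaging 20x; nuclear diameter; gain/loss fit vs DMSO.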

[10] = ATG_CRE_CIS: Attagene CIS-FACTORIAL HepG2 Assay for human cAMP Responsive Element (CRE) binding protein 3 (AID 2282926); settings: HepG2 CRE cis-reporter, Attagene multiplexed mRNA; actives raise or lower the signal
Summary of the method: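 Human liver HepG2, transient MRTU transfection, 24 h compound exposure. Total RNA → oligo(dT) RT → PCR → 6-FAM primer extension → HpaI cut → CE. Activity called both directions vs DMSO.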

[11] = molecular target: CCAAT/enhancer-binding protein beta (Homo sapiens) (UniProt P17676); experiment: ATG_C_EBP_CIS: Attagene CIS-FACTORIAL HepG2 Assay for human CCAAT/Enhancer Binding Protein (C/EBP) beta (AID 2282927); settings: HepG2 Attagene cis-factorial transcription factor reporter; actives raise or lower the signal
Summary of the method: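 Endogenous transcription factor activity in human liver HepG2 cells is inferred from induction of a CEBPB-linked reporter mRNA. Exposure lasts 24 h; activity is fitted in both directions relative to DMSO.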

[12] = ATG_CMV_CIS: Attagene CIS-FACTORIAL HepG2 Assay for human CMV (Internal Marker) (AID 2282928); settings: HepG2 CMV promoter reporter, transcription factor profiling; actives raise or lower the signal;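 note: endpoint acts as a background internal control marker rather than a target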
Summary of the method: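 CMV internal-marker background readout in transiently transfected HepG2 cells bearing cis-regulated reporter units. Reporter mRNA is measured 24 h after dosing by RT-PCR and capillary electrophoresis, with bidirectional fitting against DMSO.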

[13] = ATG_DR4_LXR_CIS: Attagene CIS-FACTORIAL HepG2 Assay for human Liver X Receptor (LXR), DR4 submotif (AID 2282929); settings: HepG2 Attagene DR4 cis-reporter, mRNA transcription; actives raise or lower the signal
Summary of the method: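 The endpoint is DR4-element-driven reporter transcripts after 24 h chemical exposure of transfected HepG2 cells. These were measured via RT-PCR and capillary electrophoresis, and gain or loss of signal was fitted relative to DMSO controls.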

[14] = molecular target: Aryl hydrocarbon receptor (Homo sapiens) (UniProt P35869); experiment: ATG_Ahr_CIS: Attagene CIS-FACTORIAL HepG2 Assay for human Aryl Hydrocarbon Receptor (Ahr) (AID 2282930); settings: HepG2 AhR cis-factorial reporter transcription; actives raise or lower the signal
Summary of the method: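 Transient MRTU transfection of HepG2 → 24 h compound exposure → total RNA, oligo(dT) RT → PCR, 6-FAM extension, HpaI cut → CE fluorescence. DMSO = baseline; bidirectional curve fit.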

[15] = ATG_AP_1_CIS: Attagene CIS-FACTORIAL HepG2 Assay for human Activator Protein 1 (AP-1) (AID 2282931); settings: HepG2 Attagene cis-factorial AP-1 reporter mRNA; actives raise or lower the signal
Summary of the method: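 Readout is reporter transcript level from endogenous transcription factor activity, quantified by RT-PCR with fluorescent primer extension and capillary electrophoresis. Transiently transfected HepG2 cells, 24 h exposure. Curves fitted both directions versus DMSO.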

[16] = ATG_AP_2_CIS: Attagene CIS-FACTORIAL HepG2 Assay for human Activator Protein 2 (AP-2) (AID 2282932); settings: HepG2 AP-2 cis-reporter, Attagene transcription factor profiling; actives raise or lower the signal
Summary of the method: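 HepG2, transient MRTU transfection, cis-regulated reporters; 24 h compound exposure; RNA isolated, RT-PCR, 6-FAM labelling, HpaI digest, CE fluorescence. DMSO = negative control/baseline, bidirectional fit.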

[17] = ATG_BRE_CIS: Attagene CIS-FACTORIAL HepG2 Assay for human Bone Morphogenetic Protein (BMP) Response Element (BRE) (AID 2282933); settings: HepG2 BMP response element reporter, Attagene transcription factor profiling; actives raise or lower the signal
Summary of the method: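 Transient MRTU transfection of human HepG2 liver cells; 24 h compound treatment; total RNA isolated, reverse-transcribed, PCR-amplified, 6-FAM labelled, HpaI-cut, capillary electrophoresis. DMSO = negative control/baseline, bidirectional fit.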

[18] = molecular target: Retinoic acid receptor alpha (Homo sapiens) (UniProt P10276); experiment: ATG_DR5_RAR_CIS: Attagene CIS-FACTORIAL HepG2 Assay for human Retinoic Acid Receptor Alpha (RARE), DR5 submotif (AID 2282934); settings: HepG2 Attagene cis-factorial RARE DR5 reporter, mRNA; actives raise or lower the signal
Summary of the method: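 Transient MRTU transfection of HepG2; 24 h compound treatment; TriZol RNA, oligo(dT) RT, PCR, FAM labelling, capillary electrophoresis. Bidirectional fit vs DMSO. Endogenous TF activity at DR5 RARE.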

[19] = molecular target: Transcription factor E2F1 (Homo sapiens) (UniProt Q01094); experiment: ATG_E2F_CIS: Attagene CIS-FACTORIAL HepG2 Assay for human E2F Transcription Factor 1 (AID 2282935); settings: HepG2 Attagene cis-reporter, E2F reporter RNA transcripts; actives raise or lower the signal
Summary of the method: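 Cis-element reporter mRNA induction in transiently transfected HepG2, 24 h exposure. Activity fitted in both directions relative to DMSO negative control.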

[20] = APR_HepG2_MitoMembPot_72hr: Apredica 72-hour HepG2 Assay for Mitochondrial Membrane Potential (AID 2282917); settings: imaging, actives raise or lower the signal
Summary of the method: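 Membrane potential read by MitoTracker Red CMXRos (250 nM, 30 min, pre-fixation) fluorescence imaging of HepG2 after 72 hr exposure. Ten concentrations, 0.39–200 uM, duplicate wells, 0.5% DMSO; fitted in both directions against DMSO baseline.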

Measured: AC50

Chain of Retinoic acid receptor alpha (Homo sapiens) (P10276 whole entry, looked up): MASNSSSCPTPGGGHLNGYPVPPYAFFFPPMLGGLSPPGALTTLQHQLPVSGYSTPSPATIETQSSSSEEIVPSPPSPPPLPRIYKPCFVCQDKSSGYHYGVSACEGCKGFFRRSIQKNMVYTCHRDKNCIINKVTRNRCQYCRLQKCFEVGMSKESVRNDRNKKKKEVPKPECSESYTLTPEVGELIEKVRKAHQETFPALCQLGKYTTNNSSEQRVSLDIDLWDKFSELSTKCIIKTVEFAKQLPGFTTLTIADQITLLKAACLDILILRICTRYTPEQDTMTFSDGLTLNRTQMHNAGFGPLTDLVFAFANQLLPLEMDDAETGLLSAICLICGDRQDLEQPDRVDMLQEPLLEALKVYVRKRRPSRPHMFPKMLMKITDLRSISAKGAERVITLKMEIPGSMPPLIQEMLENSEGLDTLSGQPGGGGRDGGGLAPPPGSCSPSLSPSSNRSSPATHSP
Chain of CCAAT/enhancer-binding protein beta (Homo sapiens) (P17676 whole entry, looked up): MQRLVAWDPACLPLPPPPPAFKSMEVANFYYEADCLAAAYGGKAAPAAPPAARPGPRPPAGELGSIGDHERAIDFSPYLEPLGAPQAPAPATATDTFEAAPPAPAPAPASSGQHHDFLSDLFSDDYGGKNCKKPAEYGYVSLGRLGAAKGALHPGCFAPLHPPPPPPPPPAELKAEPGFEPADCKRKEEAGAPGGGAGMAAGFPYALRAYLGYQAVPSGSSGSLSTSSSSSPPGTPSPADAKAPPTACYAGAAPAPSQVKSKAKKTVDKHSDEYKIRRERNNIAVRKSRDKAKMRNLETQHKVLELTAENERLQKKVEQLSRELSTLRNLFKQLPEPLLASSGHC
Chain of Transcription factor E2F1 (Homo sapiens) (Q01094 whole entry, looked up): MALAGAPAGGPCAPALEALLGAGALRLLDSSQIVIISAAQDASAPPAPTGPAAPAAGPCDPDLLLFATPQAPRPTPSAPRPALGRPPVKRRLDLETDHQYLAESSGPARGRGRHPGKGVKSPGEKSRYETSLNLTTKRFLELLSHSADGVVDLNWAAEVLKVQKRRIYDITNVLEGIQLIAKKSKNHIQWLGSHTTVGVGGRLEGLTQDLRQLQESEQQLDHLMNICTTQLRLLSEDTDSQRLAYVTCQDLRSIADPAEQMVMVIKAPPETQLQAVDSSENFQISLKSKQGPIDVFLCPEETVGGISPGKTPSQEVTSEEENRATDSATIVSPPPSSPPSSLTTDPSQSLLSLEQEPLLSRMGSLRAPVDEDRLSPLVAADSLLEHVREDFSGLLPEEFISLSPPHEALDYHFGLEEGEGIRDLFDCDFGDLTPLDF
Chain of Aryl hydrocarbon receptor (Homo sapiens) (P35869 whole entry, looked up): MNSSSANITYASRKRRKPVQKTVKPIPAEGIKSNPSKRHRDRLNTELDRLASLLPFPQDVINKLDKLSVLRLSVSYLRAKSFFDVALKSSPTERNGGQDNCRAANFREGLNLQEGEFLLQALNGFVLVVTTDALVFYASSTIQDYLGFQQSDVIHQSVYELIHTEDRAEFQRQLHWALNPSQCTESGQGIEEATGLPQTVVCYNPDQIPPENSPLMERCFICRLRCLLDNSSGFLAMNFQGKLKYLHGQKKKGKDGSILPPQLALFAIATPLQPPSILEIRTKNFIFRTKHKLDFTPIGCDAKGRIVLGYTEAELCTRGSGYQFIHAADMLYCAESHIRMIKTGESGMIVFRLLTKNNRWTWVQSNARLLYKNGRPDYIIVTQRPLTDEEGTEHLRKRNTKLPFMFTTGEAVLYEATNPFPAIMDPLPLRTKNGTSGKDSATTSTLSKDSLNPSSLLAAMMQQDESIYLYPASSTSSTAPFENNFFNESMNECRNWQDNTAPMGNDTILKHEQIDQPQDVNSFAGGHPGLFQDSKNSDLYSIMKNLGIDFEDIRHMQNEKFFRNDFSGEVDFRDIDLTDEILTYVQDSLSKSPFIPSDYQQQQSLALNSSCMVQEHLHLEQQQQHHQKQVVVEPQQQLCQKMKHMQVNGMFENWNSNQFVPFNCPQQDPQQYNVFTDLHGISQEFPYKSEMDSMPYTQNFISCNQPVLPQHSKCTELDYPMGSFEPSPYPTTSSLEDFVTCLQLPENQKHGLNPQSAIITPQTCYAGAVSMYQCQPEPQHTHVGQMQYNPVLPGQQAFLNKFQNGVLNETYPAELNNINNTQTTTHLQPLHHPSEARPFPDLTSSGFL

CCCCCCCCCCCC[N+](C)(C)C
active: [1] 75.4 µM | [2] 13.2 µM | [4] 50.4 µM | [5] 100 µM | [7] 20.5 µM | [13] 22.4 µM and 33.4 µM | [15] 33.4 µM and 12.7 µM | [17] 33.4 µM and 27.1 µM
not listed: [20]
inactive: all other assays above

O=C(O)c1ccccc1C(=O)OCc1ccccc1
not listed: [20]
inactive: all other assays above

O=C1CCC(C2CCCCC2)CC1
inactive: [1] | [2] | [3] | [4] | [5] | [6] | [7] | [8] | [9] | [10] | [11] | [12] | [14] | [16] | [17] | [18] | [19]
active: [12] 100 µM and 39.3 µM | [15] 133 µM [middle of 4 runs] | [16] 163 µM | [17] 147 µM and 156 µM

CCCCCCCCOC(=O)c1cc(O)c(O)c(O)c1
active: [1] 5.88 µM | [20] 23.8 µM | [2] 68.3 µM | [4] 45.6 µM | [6] 52.1 µM | [7] 4.98 µM | [15] 6.37 µM
not listed: [13]
inactive: all other assays above

c1ccc2ccccc2c1
active: [2] 0.0415 µM | [7] 0.0391 µM | [8] 0.0598 µM
not listed: [20]
inactive: all other assays above

CC(C)(C)c1cc(/C=C2\SC(N)=NC2=O)cc(C(C)(C)C)c1O
inactive: [20] | [9] | [11] | [14] | [16] | [17] | [18] | [19]
active: [1] 41.6 µM | [2] 40.3 µM | [3] 27.4 µM | [4] 55.2 µM | [5] 60.5 µM | [6] 60 µM | [7] 35.2 µM | [8] 86.1 µM | [10] 18.9 µM | [12] 4.67 µM | [15] 20.2 µM

CCCCOC(=O)c1ccc(O)cc1
active: [10] 72.6 µM | [11] 100 µM | [16] 136 µM | [17] 166 µM [middle of 4 runs]
inactive: [20] | [2] | [3] | [4] | [5] | [6] | [7] | [8] | [9] | [10] | [11] | [12] | [14] | [15] | [16] | [18] | [19]

CCCCCCCCCCCCO
active: [8] 119 µM
not listed: [20]
inactive: all other assays above

CC/C(=C(/CC)c1ccc(O)cc1)c1ccc(O)cc1
active: [20] 71.6 µM | [2] 91.2 µM | [4] 33.1 µM | [5] 28.7 µM | [7] 74.1 µM | [10] 15.9 µM | [12] 18 µM and 15.4 µM | [15] 13.8 µM and 11.1 µM and 14.4 µM
inactive: [3] | [6] | [8] | [9] | [10] | [11] | [12] | [15] | [16] | [17] | [19]

CN1C(=O)N(c2ccccc2Br)Cc2cnc(Nc3ccc4c(c3)OCC(CO)O4)nc21 (stereo unspecified)
active: [1] 3.96 µM | [2] 2.57 µM | [4] 5.05 µM | [7] 4.04 µM | [8] 19.8 µM | [10] 5.78 µM | [11] 2.61 µM | [13] 27.1 µM | [15] 4.77 µM
inactive: all other assays above

c1ccc2n[nH]nc2c1
inactive: [1] | [20] | [2] | [3] | [4] | [5] | [6] | [7] | [8] | [9] | [10] | [11] | [12] | [13] | [14] | [15] | [16] | [17] | [18] | [19]
active: [14] 51.9 µM

CCN(Cc1cccc(S(=O)(=O)O)c1)c1ccc(C(=C2C=CC(=[N+](CC)Cc3cccc(S(=O)(=O)O)c3)C=C2)c2ccccc2S(=O)(=O)[O-])cc1
inactive: all assays above
